Screen size: about 16,000 compounds; about 4,000 (25%) were called active. Roughly 26% stayed inconclusive and do not appear here. These entries were drawn from the full list. Values without a mark were called inactive. Calls follow the shape of the dose curve; as a rule, active = well fitted curve in the direction sought with a large enough effect; inconclusive = small, poorly fitted or top-dose-only effect, or effect the other way; inactive = no such curve, though single readings can be large or run the other way.
% is scaled to controls: 0 for no effect and ±100 for the full control effect.

The target in the experiment is Cytochrome P450 2C9 (Homo sapiens) (UniProt P11712). The experiment is described as follows: Cytochrome panel assay with activity outcomes. The conditions noted are these: recombinant CYP, pro-luciferin dealkylation, luminescence, p450-cyp2c9; series mostly up to 57.1 µM.
Cytochrome P450 2C9 (Homo sapiens), sequence (P11712 whole entry, looked up): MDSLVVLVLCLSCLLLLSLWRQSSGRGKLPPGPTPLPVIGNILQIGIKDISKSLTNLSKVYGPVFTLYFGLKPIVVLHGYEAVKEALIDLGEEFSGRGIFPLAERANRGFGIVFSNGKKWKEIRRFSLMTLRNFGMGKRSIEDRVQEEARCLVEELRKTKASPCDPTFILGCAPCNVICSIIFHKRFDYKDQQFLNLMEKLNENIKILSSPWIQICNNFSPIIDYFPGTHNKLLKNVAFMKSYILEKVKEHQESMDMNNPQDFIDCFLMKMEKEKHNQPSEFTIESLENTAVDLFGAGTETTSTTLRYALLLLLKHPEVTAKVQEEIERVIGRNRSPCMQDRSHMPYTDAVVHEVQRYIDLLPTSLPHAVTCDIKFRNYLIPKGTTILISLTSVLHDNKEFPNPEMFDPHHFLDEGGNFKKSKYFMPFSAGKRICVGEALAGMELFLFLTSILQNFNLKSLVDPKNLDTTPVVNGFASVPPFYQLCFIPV
Take `CC(C)c1ccccc1-n1c(SCC(=O)N2CCN(c3ccccc3)CC2)nnc1-c1cccnc1`: the AC50 – broadly, the concentration giving half of the maximal activity seen – is 11.2 µM (active).
Take `O=[N+]([O-])c1ccc2c(c1)S(=O)c1ccccc1-2` (stereo unspecified): the activity, negative = inhibition was -1.14% [at 11.4 µM].
For `NNc1nncc2ccccc12`, the AC50 result was “inactive”.
For `COc1cccc(Cn2c(=O)c(-c3cc(F)cc(F)c3)nc3cnc(N(C)C)nc32)c1`, the AC50 result was “inactive”.
On to `COC(=O)c1ccc(C23CC2(C(NP(=O)(c2ccccc2)c2ccccc2)c2ccccc2)C3)cc1` (stereo unspecified), for which the AC50 is 10 µM (active).
For `c1ccc(-n2ncc3c2ncn2cnnc32)cc1`, the AC50 entry was “inactive”.
Regarding `CCC/C=C(\CCC)C(NS(=O)(=O)CC12CCC(CC1=O)C2(C)C)c1ccc(C(=O)OC)cc1` (stereo unspecified), the AC50 was 15.8 µM (active).
Consider `O=C(c1cnc(N2CCN(c3ncccn3)CC2)c2ccccc12)N1CCN(c2ccccn2)CC1`, for which the AC50 is 3.55 µM (active).
`Clc1ccc(CSC2=NCCN2)cc1Cl`: the activity, negative = inhibition is 9.47% [at 11.4 µM].
The same measure, in the same setting: then `Cc1noc(C)c1-c1ccc2ncnc(N3CCC(C(=O)O)CC3)c2c1`, with 14.5% [at 2.29 µM].
As for `CC1=C(C(=O)OCc2ccccc2)C(c2ccc3ccccc3c2)NC(=O)N1CCCCCC(=O)O` (stereo unspecified), the AC50 was 7.94 µM (active).
Turning to `Cc1ccc(NC(=O)Nc2nc(-c3ccc(C)s3)cs2)cc1`, the AC50 was 3.55 µM (active).
Consider `c1cncc(CNc2ncnc3ccc(-c4ccoc4)cc23)c1`, for which the activity, negative = inhibition was 0.357% [at 2.29 µM].
For the compound `O=C(c1cc(C(F)(F)F)cc(C(F)(F)F)c1)N1CCC[C@@]2(CCN(Cc3ccccc3)C2)C1`, the AC50 entry was “inactive”.
On to `CC1(C)NC(=O)N(c2ccc([N+](=O)[O-])c(C(F)(F)F)c2)C1=O`, for which the activity, negative = inhibition is -28.7% [at 25.6 µM].
Take `Cn1cc(-c2nc3cnc(Oc4ccccc4)nc3n(Cc3cccs3)c2=O)c2ccccc21`: the AC50 result was “inactive”.
Regarding `CCOCCCn1cnc2c(c1=O)c1nc3ccccc3nc1n2-c1ccccc1`, the AC50 is 15.8 µM (active).
Same read-out and setting: then `CC(C)(C)C(=O)OCOC(=O)[C@@H]1N2C(=O)[C@@H](NC(=O)[C@H](N)c3ccccc3)[C@H]2SC1(C)C`, with “inactive”; and `O=C(Nc1c(C(=O)N2CCCCC2)cnn1-c1ccccc1)c1ccco1`, with “inactive”; and `Cc1cc(C)c2c(N)c3ccccc3nc2n1`, with “inactive”.
Take `CC(=O)c1cccc(NC(=O)CCC2CCCC2)c1`: the AC50 was 14.1 µM (active).
As to `CC(C)(C)C(=O)N(CCN(C(=O)C(C)(C)C)c1ccccc1)c1ccccc1`, the AC50 was 15.8 µM (active).
Take `CN(C)Cc1ccccc1-c1nc(NCc2ccccc2)c2ccccc2n1`: the activity, negative = inhibition was -6.5% [at 2.29 µM].
On to `CC(C)(C)C(=O)Nc1ccnc(-c2cccnc2)n1`, for which the concentration at half-maximal activity (AC50) is 3.16 µM (active).
Consider `CN1CCC2(CC1)CCN(C(=O)c1cc(C(F)(F)F)cc(C(F)(F)F)c1)CC2`, for which the AC50 entry was “inactive”.
Same read-out and setting: in the case of `CCCSc1nc(C)cc(C)c1C(N)=O` it was “inactive”.
As for `Cc1cc(N)c2ccccc2[n+]1CCCCCCCCCC[n+]1c(C)cc(N)c2ccccc21`, the AC50 entry was “inactive”.
Turning to `COC1(OC)N=C(NC(=O)Nc2ccccc2)C2(C#N)C(c3ccccc3)C12C#N` (stereo unspecified), the AC50 was 12.6 µM (active).
Regarding `CC(C)(CN)CN`, the activity, negative = inhibition is 2.97% [at 11.4 µM].
On the same count and under the same terms, then `CN1CCN(c2ncnc3ccc(-c4ccccc4Cl)cc23)CC1`, with -20.9% [at 2.29 µM].
On the same count and under the same terms, then `O=C(NCCC[N+]1=CC=N[C@H]1c1ccccc1)N1CCCc2nc(-c3ccc(Br)cc3)ccc21`, with -48.1% [at 11.4 µM].
For the compound `Cn1c(=O)n(CCC(=O)O)c2ccccc21`, the AC50 result was “inactive”.
As for `O=C(CSc1nc2ccccc2[nH]1)Nc1c(F)cccc1F`, the half-maximal activity concentration (AC50) was 12.6 µM (active).
The same measure, in the same setting: then `CCCCCCN1Cc2ccccc2C1`, with “inactive”; and `O=C(OC1CCN(c2ccc([N+](=O)[O-])cc2)CC1)c1ccccc1`, with 0.631 µM (active).
Take `Cn1c(=O)c2[nH]c(/N=N\N3CCN(CCO)CC3)nc2n(C)c1=O`: the activity, negative = inhibition is 4.93% [at 11.4 µM].
As to `CCC[C@H](Sc1nc(N)nc2nc[nH]c12)C(=O)O`, the activity, negative = inhibition is -1.85% [at 11.4 µM].
For the compound `Nc1c(S(N)(=O)=O)cc(S(N)(=O)=O)cc1S(N)(=O)=O`, the activity, negative = inhibition is -3.4% [at 11.4 µM].
As for `CN(Cc1ccco1)C(=O)C1CCC(=O)N1Cc1ccc(F)cc1` (stereo unspecified), the AC50 result was “inactive”.
As to `CC(C)(C)N1C(=O)[C@H]2[C@@H]3[C@H](O)C=CC(=O)[C@H]3CC[C@H]2C1=O`, the activity, negative = inhibition is 3.18% [at 11.4 µM].
`O=C(Nc1ccc2ncccc2c1)Nc1ccc2ncccc2c1`: the activity, negative = inhibition was 4.23% [at 11.4 µM].
For `CN1CC[C@@]2(CCCN(C(=O)c3cc(C(F)(F)F)cc(C(F)(F)F)c3)C2)C1`, the AC50 result is “inactive”.
`CN(C)CCn1c(=O)n(Cc2ccco2)c(=O)c2c3c(sc21)CCCCC3`: the AC50 is 14.1 µM (active).
Same read-out and setting: then `COc1ccc(C(=O)Nc2ccc(NC(=O)c3ccco3)c(Cl)c2)cc1OC`, with “inactive”; and `CC(=O)Nc1ccc(S(=O)(=O)N=S(C)C)cc1`, with “inactive”; and `NC(N)=[N+]1CCc2ccccc2C1`, with “inactive”.
In the case of `O=C(O)CCC(=O)c1ccc2sc3ccccc3c2c1`, the activity, negative = inhibition was -2.22% [at 11.4 µM].
For the compound `Cc1ccc(S(=O)(=O)O[C@H]2C[C@@H](C(C)(C)C)CC[C@@H]2c2ccccc2)cc1`, the activity, negative = inhibition is 5.88% [at 11.4 µM].
Take `COc1ccc(O[C@H]2C=C[C@@H](c3ccccc3)O[C@H]2COC(=O)N2CCCCC2)cc1`: the AC50 was 2.51 µM (active).
For `CCOc1ccc(Cc2nccc3cc(OCC)c(OCC)cc23)cc1OCC`, the AC50 was 3.98 µM (active).
`CC(=O)[C@@H](C)CCO[C@@]1(C)OCC[C@@H]1C`: the activity, negative = inhibition is -15.7% [at 11.4 µM].

The record behind these values is PubChem BioAssay AID1851 (National Center for Advancing Translational Sciences (NCATS), 2009).
